Source: PubChem BioAssay (National Center for Advancing Translational Sciences (NCATS))
DT40 TDP1 CPT – DT40-hTDP1 cell growth loss with CPT; chicken DT40 Tdp1-/-;hTDP1 cells + 20 nM CPT, ATP luminescence, 48 h; Potency, µM (series often up to 46.2 µM), inactives show at the top dose activity change, negative = growth inhibition, most hits filed as inhibitors; 420,000 compounds, 12% hits; AID 686979; also: potency is read from the fitted curve at half-maximal effect; nearly all actives have a fitted effect of over 55% in size
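Chicken DT40 Tdp1-/- cells complemented with human TDP1, 400 cells/well, exposed to compounds plus 20 nM camptothecin for at least 48 h at 37 C; viability read as ATP content by CellTiter-Glo luminescence.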
HT1080 IDH1KD tx – toxicity to HT-1080 IDH1 knockdown cells (counter line); HT-1080 IDH1 knockdown viability, ATP luminescence, 48 h; Potency, µM (top dose mostly 46.1 µM), for the others: at the highest dose activity, negative = toxicity, most hits filed as cytotoxic; 360,000 compounds, 2% hits;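 also: potency is read from the fitted curve at half-maximal effect; 0% = DMSO wells and -100% = cell-free medium wells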
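Knockdown cells (IDH1KD HT-1080) received compounds 2 h after plating at 750 cells/well and were kept 48 h at 37 °C in 5% FBS RPMI. A CellTiter-Glo luminescence read gave % activity for curve fitting.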
DT40 TDP1 no CPT – qHTS for Inhibitors of human tyrosyl-DNA phosphodiesterase 1 (TDP1): qHTS in cells in absence of CPT. DT40 Tdp1-/- hTDP1 cells, no CPT, ATP luminescence, 48 h. Potency, µM (highest dose often 46.2 µM), inactives show top-dose activity change, negative = growth inhibition, usual class: inhibitors. 420,000 compounds, 15% hits. AID 686978, 2013; also: potency is read from the fitted curve at half-maximal effect; nearly all actives have a fitted effect of over 55% in size
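Stably hTDP1-transfected Tdp1-null chicken DT40 cells were treated with library compounds minus camptothecin and grown for at least 48 hr at 37 °C, after which cellular ATP was quantified by luminescence.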
IL-1B inflam inh – inflammasome signaling inhibition, IL-1 beta readout. activity change, % at 57.5 µM. 360,000 compounds, 4.7% hits. THP-1 LPS/ATP IL-1B secretion, AlphaLISA, 16 h; stronger effect = lower value. AID 743279; in the data active = activity change below about -50%; inconclusive = mostly about -30% to -49%
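THP-1 cells pretreated 1 hr with compounds (up to 57.5 uM final), then stimulated with LPS (250 ng/mL final) plus ATP (1.25 mM final); secreted IL-1B measured by AlphaLISA after 16 hr, decreased signal indicating inhibition.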
HT1080-NT tox – kills 2HG-producing HT-1080-NT fibrosarcoma cells | HT-1080-NT fibrosarcoma viability, CellTiter-Glo ATP luminescence, 48 h | Potency, µM (doses to about 46.1 µM), inactives show at the top dose activity, negative = less viability, hits mostly cytotoxic | 360,000 compounds, 1.6% hits | AID 686970;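 also: NT is the 2HG producing partner of a matched IDH1 knockdown line; potency is read from the fitted curve at half-maximal effect; 0% = DMSO-treated cells and -100% = media-only wells without cells; nearly all actives have a fitted effect of over 55% in size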
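750 cells/well, RPMI + 5% FBS; 2 h settle, compound pin-transfer, 48 h at 37 degrees C. CellTiter-Glo 10 min RT, luminescence. Normalized to DMSO and media-only wells.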
Active calls of the source: *; ? = inconclusive; · = no result given. In the library only some 19% were active in any assay of this set; here they are far more common. Unless noted, calls follow the shape of the dose curve; as a rule, active = well fitted curve in the direction sought with a large enough effect; inconclusive = small, poorly fitted or top-dose-only effect, or another doubt; inactive = no such curve, though single readings can be large; an effect the other way counts as inactive or inconclusive. Unless noted, % is scaled to controls: 0 for no effect and ±100 for the full control effect.

SMILES | DT40 TDP1 CPT | HT1080 IDH1KD tx | DT40 TDP1 no CPT | IL-1B inflam inh | HT1080-NT tox
O=C(NCCC1=CCCCC1)C1CCN(S(=O)(=O)N2CCCC2)CC1 | ? | 0% | ? | 33 | -7%
CC1=C(C(=O)N(C(C)C)C(C)C)CC(CC(=O)NC2CCCC2)C(=O)N1Cc1ccc(C(C)(C)C)cc1 (centres undefined) | 21µM* | ? | 23µM* | -68* | ?
CC(C)C[C@H]1CN(CCCC[C@@H]2CNC(=O)C(=O)N2CC2CCCCC2)C(=O)C(=O)N1CC1CCCCC1 | 0% | 7% | -28% | -4 | 18%
Cc1ccc(NC(=O)C(=O)NCCCN2CC(C(=O)O)CC2=O)cc1 (centres undefined) | 23% | -4% | 3% | 6 | 2%
CCOC(=O)C1=CCN(S(=O)(=O)c2ccc(F)cc2)C1c1ccc(F)cc1 (centres undefined) | ? | -3% | 15µM* | 28 | -1%
COc1ccc(CCNC(=O)CSc2nc(C)cc(C)n2)cc1OC | 7% | 4% | 11% | 9 | -4%
C/C(=N\NC(=O)C1CC1(c1ccccc1)c1ccccc1)c1cccc([N+](=O)[O-])c1 (centres undefined) | ? | 11% | 7.3µM* | 7 | 18%
Fc1ccc(Nc2nc3nonc3nc2Nc2cccc(C(F)(F)F)c2)cc1 | 0.33µM* | · | 0.16µM* | · | ·
O=C(C1CCCN(Cc2cccc(Cl)c2)C1)N1CCCCC1 (centres undefined) | ? | -9% | 26µM* | 6 | -17%
COc1cc(NC(=O)[C@@H](NC(=O)N2CCn3c2nc2ccccc23)C(C)C)cc(OC)c1 | ? | -19% | -13% | ? | 1%
Cc1cccc(S(=O)(=O)NC(=O)C2(C)CCN2C(=O)Cc2ccc(C(C)(C)C)cc2)c1 (centres undefined) | -18% | 24% | -6% | 28 | 9%
COC(=O)c1ccc(C2Nc3c(C)cccc3-c3cc(C)nn32)cc1 (centres undefined) | ? | · | 16µM* | · | ·
Nc1nc2ccccc2[nH]1 | 17% | 7% | 9% | -3 | 2%
CSCCC(NS(=O)(=O)c1ccc(Cl)cc1)C(=O)OCc1cccc(Cl)c1 (centres undefined) | ? | -22% | ? | 0 | -23%
Cc1ccc(S(=O)(=O)N2C(=O)[C@@H]3Cc4ccccc4CN3C2=O)cc1 | ? | ? | ? | -14 | ?
C[N+](C)(C)CCCNC(=O)c1ccc(/C=N/O)nc1 | -10% | 13% | 20% | 22 | 8%
CC1CN(S(=O)(=O)c2cc(C(=O)NCc3ccncc3)ccc2Cl)CC(C)O1 (centres undefined) | -8% | 0% | 0% | 7 | -1%
COc1ccccc1NC(=O)c1ccccc1-c1nc(-c2ccccc2OC)no1 | 14µM* | ? | 6.3µM* | -3 | -15%
NC(=O)c1cc[n+](CC(=O)NC(=O)Nc2ccccc2)cc1 | 4% | 6% | 4% | 24 | 6%
Cc1cc(-c2ccc(S(=O)(=O)Nc3cc(Cl)ccc3C)s2)on1 | 4.6µM* | · | 2.9µM* | · | ·
Cc1ccc2cc(C#N)c(NCCNC(=S)NCCCN(C)C)nc2c1C | ? | ? | 26µM* | ? | 21µM*
Cc1c(Cl)cccc1NC(=O)Cn1nnc(C(=O)NCc2cccs2)c1N | 5.2µM* | -15% | 1.6µM* | 4 | ?
COc1ccccc1-c1ccc2ncnc(NCCNC(C)=O)c2c1 | -24% | · | -2% | · | ·
COc1ccccc1CCn1cnc2c3cc(C)ccc3n(C)c2c1=O | 18µM* | -11% | 12µM* | -26 | -29%
Cc1ccc(CNC(=O)c2c(C)oc3ncnc(N4CCOCC4)c23)cc1 | -22% | · | -27% | · | ·
O=C(O)CCC(=O)Nc1ccc(OCC(=O)O)cc1 | -14% | -5% | 1% | -3 | 0%
Cn1c(=O)n(Cc2ccccc2Cl)c2ccccc21 | ? | -12% | 18µM* | 27 | -4%
CC(C)NC(=O)c1cc(C2CCCCN2C(=O)c2ccc(C#N)cc2)on1 (centres undefined) | ? | 24% | 1% | 1 | 6%
COc1cc(N=c2ssnc2Cl)cc(OC)c1OC | 3.3µM* | 0% | 2.6µM* | 2 | 0%
